Potency and outcome data for 36 compounds are collected here from PubChem BioAssay (NCATS).

Results filed as inconclusive are left out. Activity calls are given as the source filed them. Calls follow the shape of the dose curve; as a rule, active = well fitted curve in the direction sought with a large enough effect; inconclusive = small, poorly fitted or top-dose-only effect, or another doubt; inactive = no such curve, though single readings can be large; an effect the other way counts as inactive or inconclusive.

The nature of assay [1]: qHTS to identify inhibitors of the type 1 interferon - major histocompatibility complex class I in skeletal muscle: primary screen against the NCATS LOPAC collection (AID 1347405).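 Also: lytic HiBiT luminescence reporting HLA-B protein level.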 Put shortly: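 Immortalized human C25cl48 myoblasts with HiBiT knocked into endogenous HLA-B*08:01 were stimulated with 4.0 ng/ml IFN-beta and given compounds in a 7-point, 1:4.3 titration from 46 uM final; after 24 hrs, lytic HiBiT luminescence was read.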

A short description of assay [2]: qHTS for inhibitors of adenylyl cyclases using a fission yeast platform: a pilot screen against the NCATS LOPAC library (AID 1347410). In a few lines: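 Inhibition of GNAS-stimulated AC9 activity in S. pombe was inferred from derepression of a PKA-repressed fbp1-GFP reporter, measured as cytometric fluorescence after 18 h at 30C with compounds at up to 57 µM.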
Assay [3] can be described thus: qHTS to identify inhibitors of the type 1 interferon - major histocompatibility complex class I in skeletal muscle: primary screen against the NCATS Mechanism Interrogation Plate v5.0 (MIPE) Libary (AID 1347411). Also: nearly all actives have a fitted effect of over 65% in size. Also: potency is read from the fitted curve at half-maximal effect. In a few lines: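 Immortalized human C25cl48 myoblasts with HiBit knocked into endogenous HLA-B*08:01 were stimulated with 4.0 ng/ml IFN-beta and exposed to compounds (11-point 1:3 titration, top 46 uM final) for 24 hrs at 37 C; HiBiT lytic luminescence measured.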

In assay [4] the target is Protein phosphatase 1D (Homo sapiens) (UniProt O15297). The experiment in a line: RapidFire Mass Spectrometry qHTS Assay for Modulators of WT P53-Induced Phosphatase 1 (WIP1) (AID 1347424).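 Also: amount of dephosphorylated VEPPL-S-QETFS peptide product formed by WIP1; series mostly up to about 63 µM.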 In a few lines:
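WIP1 (10 nM final) was preincubated 1 h at room temperature with compounds in Tris-HCl pH 7.5, 30 mM MgCl2, TCEP, EGTA, BSA; 2 uM VEPPL-pS-QETFS phosphopeptide was added for 5 min, quenched with formic acid, and dephosphorylated product quantified by RapidFire MS.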
(In qHTS, concentration-response curves come from the screen itself.)

For assay [5] the target is unchanged. The experiment in a line: Rhodamine-PBP qHTS Assay for Modulators of WT P53-Induced Phosphatase 1 (WIP1) (AID 1347425). In a few lines:
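WIP1 (5 nM final) was preincubated with compound for 1 hour at room temperature. It then dephosphorylated 10 uM VEPPL-pS-QETFS peptide in Tris-HCl pH 7.5 with 30 mM MgCl2. Released Pi was detected by 10 uM Rh-PBP fluorescence (ex 525/em 598 nm) read at 1-min intervals for 11 min, as delta f1 - f0.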

Assay [6] in a line: Validation qHTS assay for inhibitors of Activation Induced Cytidine Deaminase (AID): UDG Counterscreen signal (AID 1347427). In a few lines:
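Counterscreen read of UDG activity (2 U/mL, 4/3x) in the FRET deamination format with AID (1 uM, 4/3x), DJC20/DJC23 substrates (250 nM, 4x), 4 h at room temperature. NaOH stop, fluorescence at 560 ex/665 em.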

The target of assay [7] is Single-stranded DNA cytosine deaminase (Homo sapiens) (UniProt Q9GZX7). The experiment in a line: Validation qHTS assay for inhibitors of Activation Induced Cytidine Deaminase (AID): AID signal (AID 1347429). Put shortly:
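AID and UDG were combined and compounds added at final up to 114 uM, then DJC20/DJC23 FRET substrate was added for 4 hr at room temperature. NaOH was then added for 30 min before fluorescence was read at 540/590 nm.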

The nature of assay [8]: qHTS to identify inhibitors of the type 1 interferon - major histocompatibility complex class I in skeletal muscle: primary screen against the NCATS Pharmaceutical Collection (AID 1347407).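 Also: luminescence of HiBiT knocked into endogenous HLA-B as interferon-induced MHC class I level.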 In a few lines: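 A qHTS format is used: 8-point, 1:5 compound series with 46 uM top final concentration, applied alongside 4 ng/ml IFN-beta to HLA-B*08:01-HiBiT knock-in myoblasts. Luminescence is measured after 24 h treatment.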

Single-stranded DNA cytosine deaminase (Homo sapiens), sequence (Q9GZX7 whole entry, looked up): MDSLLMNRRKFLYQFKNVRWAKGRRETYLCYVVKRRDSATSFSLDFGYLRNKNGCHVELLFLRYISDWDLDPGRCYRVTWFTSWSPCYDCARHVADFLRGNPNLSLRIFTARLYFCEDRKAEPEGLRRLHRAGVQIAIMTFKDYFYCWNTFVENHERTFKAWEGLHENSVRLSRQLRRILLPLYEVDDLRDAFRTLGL
Protein phosphatase 1D (Homo sapiens), sequence (O15297 whole entry, looked up): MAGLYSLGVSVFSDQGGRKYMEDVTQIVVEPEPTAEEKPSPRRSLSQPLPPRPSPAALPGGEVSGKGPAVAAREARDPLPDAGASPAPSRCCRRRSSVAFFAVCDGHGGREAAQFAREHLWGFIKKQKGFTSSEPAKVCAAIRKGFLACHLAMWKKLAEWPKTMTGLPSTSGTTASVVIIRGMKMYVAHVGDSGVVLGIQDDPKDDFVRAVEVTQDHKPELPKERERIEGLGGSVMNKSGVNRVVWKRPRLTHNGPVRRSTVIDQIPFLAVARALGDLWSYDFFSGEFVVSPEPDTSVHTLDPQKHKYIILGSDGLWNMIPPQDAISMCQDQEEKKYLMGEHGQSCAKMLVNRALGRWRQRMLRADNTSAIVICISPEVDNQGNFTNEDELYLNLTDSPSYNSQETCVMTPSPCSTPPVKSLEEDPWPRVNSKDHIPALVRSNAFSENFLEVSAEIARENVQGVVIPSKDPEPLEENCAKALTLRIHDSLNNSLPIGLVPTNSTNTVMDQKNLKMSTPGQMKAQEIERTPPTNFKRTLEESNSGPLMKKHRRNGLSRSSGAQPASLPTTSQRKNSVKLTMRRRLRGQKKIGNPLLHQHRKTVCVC

On to `CC(C)NCC(O)c1ccc(O)c(O)c1` (stereo not drawn), for which the Potency entry in assay [1], in assay [3], in assay [4], in assay [6] and in assay [7] was “inactive” each time. In addition, the compound was called inactive in assay [2] and in assay [5].

Consider `COc1cc2nc(N3CCN(C(=O)c4ccco4)CC3)nc(N)c2cc1OC`, for which the result in assay [2] and in assay [5] was inactive. For the same compound, the Potency entry in assay [4] was “inactive”.

As to `Fc1ccc([C@@H]2CCNC[C@H]2COc2ccc3c(c2)OCO3)cc1`, the compound was classed as inactive in assay [2] and in assay [5]. The Potency entry in assay [4], in assay [6] and in assay [7] was “inactive” throughout.

Turning to `CCC1(c2ccccc2)C(=O)NCNC1=O`, the Potency entry in assay [4] was “inactive”. For the same compound, the compound was classed as inactive in assay [5].

Turning to `C[C@@H]1CC(=O)NN=C1c1ccc(NN=C(C#N)C#N)cc1`, the Potency entry in assay [8] and in assay [4] was “inactive” throughout. For the same compound, in assay [3], the Potency is 18.6 µM (active).

On to `CS(=O)(=O)CCNCc1ccc(-c2ccc3ncnc(Nc4ccc(OCc5cccc(F)c5)c(Cl)c4)c3c2)o1`, for which, in assay [3], the Potency is 33 µM (active). In addition, in assay [4], the Potency result was “inactive”. The compound was called inactive in assay [5].

With `COc1ccc(CCN(C)CCCC(C#N)(c2ccc(OC)c(OC)c2)C(C)C)cc1OC` (stereo not drawn), the call in assay [2] and in assay [5] was inactive. For the same compound, the Potency result in assay [4] is “inactive”.

On to `Cc1ccccc1N1C(=O)c2cc(S(N)(=O)=O)c(Cl)cc2NC1C` (stereo not drawn), for which the Potency result in assay [8], in assay [3], in assay [4], in assay [6] and in assay [7] was “inactive” in each case. Also, the compound was classed as inactive in assay [5].

For `Cc1cn([C@H]2C[C@H](N=[N+]=[N-])[C@@H](CO)O2)c(=O)[nH]c1=O`, the Potency result in assay [4] was “inactive”. Besides, in assay [5], the compound was called inactive.

In the case of `CCCCc1oc2ccccc2c1C(=O)c1cc(I)c(OCCN(CC)CC)c(I)c1`, the result in assay [2] and in assay [5] was inactive. Also, the Potency result in assay [4], in assay [6] and in assay [7] was “inactive” throughout.

With `O=C1Cc2cc(CCN3CCN(c4nsc5ccccc45)CC3)c(Cl)cc2N1`, the result in assay [2] and in assay [5] was inactive. The Potency result in assay [4], in assay [6] and in assay [7] was “inactive” in each case.

`CN1C2CCC1CC(OC(=O)C(CO)c1ccccc1)C2` (stereo not drawn): the call in assay [2] was inactive.

`O=c1c(O)c(-c2ccc(O)c(O)c2)oc2cc(O)cc(O)c12`: the Potency result in assay [8], in assay [3], in assay [4], in assay [6] and in assay [7] was “inactive” each time. Further, the call in assay [2] was inactive.

For the compound `O=C(c1ccc(F)cc1)C1CCN(CCn2c(=O)[nH]c3ccccc3c2=O)CC1`, the Potency result in assay [1], in assay [4], in assay [6] and in assay [7] was “inactive” each time. The compound was called inactive in assay [2] and in assay [5].

Regarding `CC(COc1ccccc1)N(CCCl)Cc1ccccc1` (stereo not drawn), the Potency entry in assay [3], in assay [4], in assay [6] and in assay [7] was “inactive” throughout. Also, the outcome in assay [5] was inactive.

With `COc1ccc2c(c1)c(CC(=O)O)c(C)n2C(=O)c1ccc(Cl)cc1`, the Potency result in assay [6] and in assay [7] was “inactive” in each case.

In the case of `CC(C)Cc1ccc(C(C)C(=O)O)cc1` (stereo not drawn), the outcome in assay [2] and in assay [5] was inactive. Besides, in assay [4], the Potency entry was “inactive”.

With `CN(C)C(=N)N=C(N)N`, the Potency entry in assay [4] was “inactive”. In addition, in assay [5], the call was inactive.

For `O=C(Nc1ccc([N+](=O)[O-])cc1Cl)c1cc(Cl)ccc1O`, the Potency entry in assay [8], in assay [3], in assay [4], in assay [6] and in assay [7] was “inactive” each time. Also, the result in assay [2] and in assay [5] was inactive.

On to `Clc1ccccc1C(c1ccccc1)(c1ccccc1)n1ccnc1`, for which the compound was classed as inactive in assay [2] and in assay [5]. Also, the Potency result in assay [4], in assay [6] and in assay [7] was “inactive” in each case.

For `CN(CCOc1ccc(NS(C)(=O)=O)cc1)CCc1ccc(NS(C)(=O)=O)cc1`, the call in assay [2] and in assay [5] was inactive. Also, the Potency entry in assay [4] is “inactive”.

Regarding `CC#C[C@]1(O)CC[C@H]2[C@@H]3CCC4=CC(=O)CCC4=C3[C@@H](c3ccc(N(C)C)cc3)C[C@@]21C`, the Potency result in assay [8], in assay [3], in assay [4], in assay [6] and in assay [7] was “inactive” in each case. Further, the compound was called inactive in assay [2] and in assay [5].

As for `Cn1c(=O)c2[nH]cnc2n(C)c1=O`, the Potency entry in assay [4] was “inactive”. Besides, the result in assay [5] was inactive.

Consider `COc1cc2nc(N3CCN(C(=O)C4COc5ccccc5O4)CC3)nc(N)c2cc1OC` (stereo not drawn), for which the Potency result in assay [1], in assay [4], in assay [6] and in assay [7] was “inactive” in each case. For the same compound, the compound was called inactive in assay [2] and in assay [5].

`CC1(C)O[C@H]2CC(=O)OC[C@]23[C@H]2CC[C@@]4(C)[C@H](c5ccoc5)OC(=O)[C@H]5O[C@]54[C@]2(C)C(=O)C[C@@H]13`: the Potency result in assay [8] and in assay [4] was “inactive” each time. The compound was classed as inactive in assay [5].

With `COC(=O)Nc1nc2ccc(C(=O)c3cccs3)cc2[nH]1`, the compound was called inactive in assay [2] and in assay [5]. The Potency entry in assay [4], in assay [6] and in assay [7] was “inactive” each time.

As to `COc1cc2c(c(OC)c1OC)-c1ccc(OC)c(=O)cc1[C@@H](NC(C)=O)CC2`, the Potency result in assay [8], in assay [4], in assay [6] and in assay [7] was “inactive” throughout. The call in assay [2] and in assay [5] was inactive.

In the case of `CN1CCN2c3ccccc3Cc3ccccc3C2C1` (stereo not drawn), the Potency result in assay [1], in assay [4], in assay [6] and in assay [7] was “inactive” each time. Moreover, the compound was called inactive in assay [2] and in assay [5].

In the case of `O=C(C1CCCCC1)N1CC(=O)N2CCc3ccccc3C2C1` (stereo not drawn), the Potency entry in assay [4] was “inactive”. Besides, the compound was classed as inactive in assay [5].

`CC1(CN2CCC(n3c(=O)[nH]c4ccccc43)CC2)OCc2ccccc2-n2cccc21` (stereo not drawn): the Potency result in assay [3] and in assay [4] was “inactive” each time. Further, the compound was classed as inactive in assay [5].

As for `Cn1c(=O)c2c(ncn2C)n(C)c1=O`, the Potency entry in assay [4], in assay [6] and in assay [7] was “inactive” each time. The call in assay [5] was inactive.

For the compound `COc1cc2nc(N(C)CCCNC(=O)C3CCCO3)nc(N)c2cc1OC` (stereo not drawn), the Potency result in assay [1], in assay [4], in assay [6] and in assay [7] was “inactive” in each case. Further, the compound was classed as inactive in assay [2] and in assay [5].

`CN1CCN(CCCN2c3ccccc3Sc3ccc(Cl)cc32)CC1`: the Potency entry in assay [1], in assay [4], in assay [6] and in assay [7] was “inactive” in each case. For the same compound, the call in assay [2] and in assay [5] was inactive.

As for `CS(=O)(=O)Nc1ccc([N+](=O)[O-])cc1Oc1ccccc1`, the Potency entry in assay [8], in assay [4], in assay [6] and in assay [7] was “inactive” each time. In addition, the compound was called inactive in assay [2] and in assay [5].

In the case of `OCCN1CCN(CCCN2c3ccccc3Sc3ccc(C(F)(F)F)cc32)CC1`, the Potency result in assay [8], in assay [4], in assay [6] and in assay [7] was “inactive” in each case. Besides, the call in assay [2] and in assay [5] was inactive.

`CN(C)C(=O)C(CCN1CCC(O)(c2ccc(Cl)cc2)CC1)(c1ccccc1)c1ccccc1`: the Potency result in assay [8], in assay [4], in assay [6] and in assay [7] was “inactive” each time. Moreover, the call in assay [2] and in assay [5] was inactive.
